Columns and labels:
[1] = molecular target: 26S proteasome regulatory subunit 8 homolog (UniProt Q01939); experiment: cross-link between two proteins; cross-linking mass spectrometry
[2] = molecular target: 26S proteasome regulatory subunit RPN1 (UniProt P38764); experiment: as above
[3] = molecular target: 26S proteasome regulatory subunit RPN7 (UniProt Q06103); experiment: as above
[4] = molecular target: 26S proteasome regulatory subunit RPN8 (UniProt Q08723); experiment: as above
[5] = molecular target: 26S proteasome subunit RPT4 (UniProt P53549); experiment: as above
Sequence of 26S proteasome subunit RPT4 (P53549 whole entry): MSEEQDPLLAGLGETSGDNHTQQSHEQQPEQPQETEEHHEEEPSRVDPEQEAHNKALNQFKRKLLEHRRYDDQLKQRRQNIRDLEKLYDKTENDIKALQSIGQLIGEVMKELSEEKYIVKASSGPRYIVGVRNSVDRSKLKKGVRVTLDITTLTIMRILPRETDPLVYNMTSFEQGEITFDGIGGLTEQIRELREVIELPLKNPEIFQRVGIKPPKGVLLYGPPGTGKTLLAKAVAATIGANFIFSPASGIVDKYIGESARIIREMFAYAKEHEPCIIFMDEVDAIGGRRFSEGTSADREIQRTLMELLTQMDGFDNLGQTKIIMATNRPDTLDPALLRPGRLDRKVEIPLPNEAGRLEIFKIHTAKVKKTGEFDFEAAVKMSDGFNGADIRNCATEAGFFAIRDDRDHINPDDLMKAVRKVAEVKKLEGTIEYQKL

[6] = molecular target: Proteasome subunit alpha type-4 (UniProt P40303); experiment: as above
[7] = molecular target: Ubiquitin carboxyl-terminal hydrolase 6 (UniProt P43593); experiment: as above
Sequence of Ubiquitin carboxyl-terminal hydrolase 6 (P43593 whole entry): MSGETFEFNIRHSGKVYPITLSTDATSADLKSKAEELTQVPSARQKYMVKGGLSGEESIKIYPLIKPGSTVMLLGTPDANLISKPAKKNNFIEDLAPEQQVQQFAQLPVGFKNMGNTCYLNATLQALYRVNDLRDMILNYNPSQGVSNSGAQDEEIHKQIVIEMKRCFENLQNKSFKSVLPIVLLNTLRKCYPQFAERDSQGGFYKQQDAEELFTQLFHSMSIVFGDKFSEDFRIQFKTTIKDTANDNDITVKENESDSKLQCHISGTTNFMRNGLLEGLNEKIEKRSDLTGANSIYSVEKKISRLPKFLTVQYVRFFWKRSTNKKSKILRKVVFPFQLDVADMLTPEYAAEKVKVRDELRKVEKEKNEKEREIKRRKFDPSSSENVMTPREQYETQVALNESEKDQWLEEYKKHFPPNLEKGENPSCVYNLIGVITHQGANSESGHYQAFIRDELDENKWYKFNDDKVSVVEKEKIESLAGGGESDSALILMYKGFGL

[8] = molecular target: 26S proteasome regulatory subunit 6B homolog (UniProt P33298); experiment: as above
Sequence of 26S proteasome regulatory subunit 6B homolog (P33298 whole entry): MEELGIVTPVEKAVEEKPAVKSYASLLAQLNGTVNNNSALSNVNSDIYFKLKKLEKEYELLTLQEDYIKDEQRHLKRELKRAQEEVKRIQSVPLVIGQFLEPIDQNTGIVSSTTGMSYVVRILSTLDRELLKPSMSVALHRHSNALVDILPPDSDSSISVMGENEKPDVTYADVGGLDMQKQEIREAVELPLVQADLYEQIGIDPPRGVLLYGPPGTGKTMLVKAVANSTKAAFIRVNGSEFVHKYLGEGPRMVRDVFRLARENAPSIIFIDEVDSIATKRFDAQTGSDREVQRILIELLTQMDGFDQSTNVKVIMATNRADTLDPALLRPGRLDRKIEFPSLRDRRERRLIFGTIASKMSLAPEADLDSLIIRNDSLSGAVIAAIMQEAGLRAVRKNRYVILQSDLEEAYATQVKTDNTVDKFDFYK

[9] = molecular target: 26S proteasome regulatory subunit 7 homolog (UniProt P33299); experiment: as above
Sequence of 26S proteasome regulatory subunit 7 homolog (P33299 whole entry): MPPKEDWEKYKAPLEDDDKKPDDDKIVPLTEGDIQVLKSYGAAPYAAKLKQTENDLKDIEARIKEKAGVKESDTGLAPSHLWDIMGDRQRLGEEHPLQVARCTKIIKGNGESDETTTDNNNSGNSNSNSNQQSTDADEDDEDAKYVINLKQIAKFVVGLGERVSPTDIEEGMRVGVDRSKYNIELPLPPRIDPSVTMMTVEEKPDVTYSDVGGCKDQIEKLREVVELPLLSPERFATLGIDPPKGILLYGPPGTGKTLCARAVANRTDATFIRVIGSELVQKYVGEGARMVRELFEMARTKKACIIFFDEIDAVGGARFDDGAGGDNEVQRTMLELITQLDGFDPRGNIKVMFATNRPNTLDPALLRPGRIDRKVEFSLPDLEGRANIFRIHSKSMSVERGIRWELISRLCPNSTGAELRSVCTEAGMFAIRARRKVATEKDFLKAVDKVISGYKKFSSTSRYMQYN

[10] = molecular target: 26S proteasome regulatory subunit RPN6 (UniProt Q12377); experiment: as above
Sequence of 26S proteasome regulatory subunit RPN6 (Q12377 whole entry): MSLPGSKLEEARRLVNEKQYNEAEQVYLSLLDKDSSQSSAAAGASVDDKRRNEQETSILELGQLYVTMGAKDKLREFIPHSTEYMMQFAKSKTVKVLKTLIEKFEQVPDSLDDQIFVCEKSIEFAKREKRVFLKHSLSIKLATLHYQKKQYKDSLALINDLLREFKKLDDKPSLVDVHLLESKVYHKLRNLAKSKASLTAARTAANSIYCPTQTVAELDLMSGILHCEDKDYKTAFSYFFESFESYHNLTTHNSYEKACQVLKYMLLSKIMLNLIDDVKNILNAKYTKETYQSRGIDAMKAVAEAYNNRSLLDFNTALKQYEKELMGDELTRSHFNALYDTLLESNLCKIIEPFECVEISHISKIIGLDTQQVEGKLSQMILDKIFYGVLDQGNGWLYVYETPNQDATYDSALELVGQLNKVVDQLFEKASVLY

[11] = molecular target: Ubiquitin C-terminal hydrolase RPN11 (UniProt P43588); experiment: as above
[12] = molecular target: 26S proteasome regulatory subunit 4 homolog (UniProt P40327); experiment: as above
Sequence of 26S proteasome regulatory subunit 4 homolog (P40327 whole entry): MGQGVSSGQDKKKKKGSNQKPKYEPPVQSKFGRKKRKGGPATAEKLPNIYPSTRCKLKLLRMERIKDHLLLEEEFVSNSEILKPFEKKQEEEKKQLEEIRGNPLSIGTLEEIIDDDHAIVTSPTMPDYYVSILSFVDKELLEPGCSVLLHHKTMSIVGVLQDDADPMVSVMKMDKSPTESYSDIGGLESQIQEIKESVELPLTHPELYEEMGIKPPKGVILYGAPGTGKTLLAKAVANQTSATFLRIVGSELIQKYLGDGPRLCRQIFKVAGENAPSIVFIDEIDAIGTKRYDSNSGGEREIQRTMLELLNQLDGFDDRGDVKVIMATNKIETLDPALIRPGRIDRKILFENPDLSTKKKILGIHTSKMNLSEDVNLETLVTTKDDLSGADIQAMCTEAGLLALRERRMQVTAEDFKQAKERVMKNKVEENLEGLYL

[13] = molecular target: Probable 26S proteasome regulatory subunit p28 (UniProt P50086); experiment: as above
[14] = molecular target: 26S proteasome regulatory subunit RPN5 (UniProt Q12250); experiment: as above
[15] = molecular target: Proteasome subunit beta type-1 (UniProt P38624); experiment: as above
[16] = molecular target: Proteasome subunit beta type-7 (UniProt P30657); experiment: as above
[17] = molecular target: 26S proteasome regulatory subunit RPN9 (UniProt Q04062); experiment: as above
Sequence of 26S proteasome regulatory subunit RPN9 (Q04062 whole entry): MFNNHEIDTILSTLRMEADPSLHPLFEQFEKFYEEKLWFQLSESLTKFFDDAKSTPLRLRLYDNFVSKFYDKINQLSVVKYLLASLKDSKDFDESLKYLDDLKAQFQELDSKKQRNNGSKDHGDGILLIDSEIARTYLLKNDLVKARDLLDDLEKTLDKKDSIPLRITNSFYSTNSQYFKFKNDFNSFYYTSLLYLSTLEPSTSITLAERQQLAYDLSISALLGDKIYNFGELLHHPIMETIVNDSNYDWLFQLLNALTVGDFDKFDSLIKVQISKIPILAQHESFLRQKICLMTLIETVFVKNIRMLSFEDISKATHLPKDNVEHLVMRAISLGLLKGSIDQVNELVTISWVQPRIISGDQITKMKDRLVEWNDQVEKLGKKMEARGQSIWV

[18] = molecular target: Proteasome subunit beta type-5 (UniProt P30656); experiment: as above
[19] = molecular target: 26S proteasome subunit RPT4 (UniProt P53549); experiment: cross-link between two proteins; affinity purification or IP with mass spectrometry; cross-linking mass spectrometry
[20] = molecular target: Proteasome subunit alpha type-1 (UniProt P21243); experiment: cross-link between two proteins; cross-linking mass spectrometry
[21] = molecular target: Proteasome subunit alpha type-6 (UniProt P40302); experiment: as above

Measured: listed as a hit

Sequence of 26S proteasome regulatory subunit RPN1 (P38764 whole entry): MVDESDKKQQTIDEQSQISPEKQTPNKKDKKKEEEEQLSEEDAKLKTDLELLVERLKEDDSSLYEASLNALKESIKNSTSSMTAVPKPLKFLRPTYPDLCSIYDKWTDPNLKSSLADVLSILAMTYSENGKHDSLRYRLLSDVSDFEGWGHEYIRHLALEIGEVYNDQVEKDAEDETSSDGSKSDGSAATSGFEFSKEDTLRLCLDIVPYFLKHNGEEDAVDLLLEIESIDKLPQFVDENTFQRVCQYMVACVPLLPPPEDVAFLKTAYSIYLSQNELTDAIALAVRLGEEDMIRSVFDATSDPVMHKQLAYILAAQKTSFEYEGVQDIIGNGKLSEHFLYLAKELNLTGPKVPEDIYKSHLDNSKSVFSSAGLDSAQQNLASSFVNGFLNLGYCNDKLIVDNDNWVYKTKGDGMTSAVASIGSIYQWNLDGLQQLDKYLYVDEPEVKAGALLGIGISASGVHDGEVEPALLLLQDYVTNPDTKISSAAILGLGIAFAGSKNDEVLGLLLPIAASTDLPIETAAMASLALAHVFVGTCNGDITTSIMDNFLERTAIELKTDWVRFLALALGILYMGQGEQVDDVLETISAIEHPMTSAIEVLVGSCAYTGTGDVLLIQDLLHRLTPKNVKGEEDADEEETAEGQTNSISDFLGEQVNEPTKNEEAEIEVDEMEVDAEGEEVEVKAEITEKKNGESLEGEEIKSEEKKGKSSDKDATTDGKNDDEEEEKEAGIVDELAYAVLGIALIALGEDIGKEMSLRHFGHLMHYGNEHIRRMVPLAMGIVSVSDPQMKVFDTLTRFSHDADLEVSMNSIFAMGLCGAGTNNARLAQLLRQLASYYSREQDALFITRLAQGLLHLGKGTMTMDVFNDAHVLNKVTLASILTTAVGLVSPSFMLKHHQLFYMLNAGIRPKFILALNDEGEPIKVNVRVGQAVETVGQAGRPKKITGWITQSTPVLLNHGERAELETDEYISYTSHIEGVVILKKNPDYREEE
Sequence of 26S proteasome regulatory subunit 8 homolog (Q01939 whole entry): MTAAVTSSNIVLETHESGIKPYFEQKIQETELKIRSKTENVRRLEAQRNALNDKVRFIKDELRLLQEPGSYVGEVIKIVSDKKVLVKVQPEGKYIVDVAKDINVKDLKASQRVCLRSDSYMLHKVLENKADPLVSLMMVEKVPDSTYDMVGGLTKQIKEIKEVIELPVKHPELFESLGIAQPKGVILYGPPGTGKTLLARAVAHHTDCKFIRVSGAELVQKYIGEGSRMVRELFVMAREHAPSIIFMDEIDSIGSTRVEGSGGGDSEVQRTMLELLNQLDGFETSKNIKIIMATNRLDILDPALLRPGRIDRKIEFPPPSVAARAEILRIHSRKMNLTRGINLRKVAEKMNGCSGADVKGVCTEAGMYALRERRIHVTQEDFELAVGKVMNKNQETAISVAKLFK
Sequence of 26S proteasome regulatory subunit RPN8 (Q08723 whole entry): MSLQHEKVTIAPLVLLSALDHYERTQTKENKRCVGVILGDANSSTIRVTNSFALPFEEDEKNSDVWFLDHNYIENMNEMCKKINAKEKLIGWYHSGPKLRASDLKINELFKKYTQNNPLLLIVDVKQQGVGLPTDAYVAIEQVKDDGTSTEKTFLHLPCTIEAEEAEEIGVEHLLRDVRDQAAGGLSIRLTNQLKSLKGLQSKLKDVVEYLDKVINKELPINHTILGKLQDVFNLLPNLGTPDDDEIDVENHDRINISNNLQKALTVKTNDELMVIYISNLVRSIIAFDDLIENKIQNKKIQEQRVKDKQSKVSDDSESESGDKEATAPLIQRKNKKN

26S proteasome regulatory subunit 7 homolog, P33299
yes: [1] | [2] | [3] | [4] | [5] | [6] | [7]

26S proteasome regulatory subunit RPN2, P32565
yes: [8] | [9] | [2] | [10] | [4] | [11]

26S proteasome regulatory subunit 6B homolog, P33298
yes: [12] | [9] | [2] | [10] | [4] | [13] | [11]

Proteasome subunit alpha type-4, P40303
yes: [12] | [1]

Proteasome subunit alpha type-1, P21243
yes: [8] | [14] | [5] | [15] | [16]

Probable 26S proteasome regulatory subunit p28, P50086
yes: [1] | [10]

26S proteasome regulatory subunit RPN1, P38764
yes: [12] | [1] | [3] | [4] | [5] | [11] | [7]

Proteasome subunit alpha type-2, P23639
yes: [8] | [1] | [10]

26S proteasome regulatory subunit RPN10, P38886
yes: [11]

Ubiquitin C-terminal hydrolase RPN11, P43588
yes: [17]

Proteasome subunit beta type-4, P22141
yes: [18]

Heat shock protein SSA1, P10591
yes: [19]

Proteasome subunit alpha type-3, P23638
yes: [12] | [1] | [10] | [3] | [6]

26S proteasome subunit RPT4, P53549
yes: [1] | [14] | [4] | [17]

26S proteasome regulatory subunit RPN12, P32496
yes: [17]

26S proteasome regulatory subunit 8 homolog, Q01939
yes: [10] | [3] | [4]

Probable proteasome subunit alpha type-7, P21242
yes: [14] | [5] | [20]

26S proteasome regulatory subunit 6A, P33297
yes: [8] | [1] | [14] | [4]

26S proteasome regulatory subunit 4 homolog, P40327
yes: [5] | [7]

Proteasome subunit alpha type-5, P32379
yes: [9]

Proteasome subunit beta type-6, P23724
yes: [21] | [18] | [16]
